Laboratory results reported in PubChem BioAssay (NCATS).
Values without a mark were called inactive. Inconclusive results are not listed. The source made the active and inactive calls. Unless noted, calls follow the shape of the dose curve; as a rule, active = well fitted curve in either direction with a large enough effect (not every such curve was filed as active); inconclusive = small, poorly fitted or top-dose-only effect, or another doubt; inactive = flat fitted curve, though single readings scatter.

How the values were obtained:
[1] = AP1 Signaling Pathway (AID 357); conditions: ME-180 AP-1-bla reporter, EGF-induced, beta-lactamase ratio, 5 h; at 17.2 µM (top of the series) unless noted; also: % is scaled to controls: 0 for no effect and ±100 for the full control effect
Outline: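 ME-180 cells with beta-lactamase reporter under AP-1 response element, stimulated with EC50 EGF; compounds tested in titration series, 5 h at 37 °C. CCF4 substrate added 2.5 h at room temperature; 460/530 nm emission ratio gave %activity and AC50.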

[2] = NFAT Signaling Pathway (AID 444); conditions: Jurkat NFAT-bla M1, carbachol, beta-lactamase ratio, 5 h; at 17.2 µM (top of the series) unless noted;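 also: carbachol stimulus at about its EC50 of 1 µM final; % is scaled to controls: 0 for no effect and ±100 for the full control effect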
Outline: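 Jurkat cells with NFAT-driven β-lactamase reporter and co-expressed M1 receptor, stimulated with carbachol (final 1 uM, ~EC50), compound titration, 5 h at 37 °C. CCF4 loaded 1 h at RT; 460/530 nm ratio gave %activity and AC50.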

[3] = target: Glucocorticoid receptor (Homo sapiens) (UniProt P04150); assay: GR-GFP Redistribution (AID 450;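 active = compounds whose dose series gives a full or clear partial fitted curve of increased nuclear translocation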; also: potency is read from the fitted curve at half-maximal effect)
[4] = target: Glucocorticoid receptor (Homo sapiens) (UniProt P04150); assay: GR-EFC Redistribution (AID 451; calls by dose curve; also: potency is read from the fitted curve at half-maximal effect); conditions: CHO-K1 GR-EFC translocation, beta-gal luminescence, 2 h
Outline: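 CHO-K1 cells expressing nuclear EA and GR-ED fragments of b-gal; compounds titrated up to 46 uM final, 2 h at 37 C. GR nuclear translocation read as complemented b-gal luminescence after 1 h RT detection.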

[5] = target: Mitogen-activated protein kinase 10 (Mus musculus) (UniProt Q61831); assay: JNK3 AlphaScreen Assay (AID 530);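 also: kinase came from lysate of stimulated human HepG2 cells; signal reports phosphorylation of biotinylated GST-cJun 1-79 at Ser73 with 10 µM ATP; % is scaled to controls: 0 for no effect and ±100 for the full control effect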
Outline: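 Activity was read by AlphaScreen after JNK3-containing HepG2 lysate (cytokine pre-activated) phosphorylated biotinylated GST-cJun with 10 uM ATP at room temperature. Phospho-Ser73 cJun antibody with Protein-A acceptor beads provided detection.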

[6] = target: Guanine nucleotide-binding protein G(i) subunit alpha-1 (Homo sapiens) (UniProt P63096); assay: qHTS Assay for Inhibitors of RGS12 GoLoco Motif Activity (Green Fluorophore) (AID 879; active = well fitted curve in the direction sought with a large enough effect; an effect the other way counts as inactive or inconclusive;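 also: 0% = labeled peptide with Gαi1 and full inhibition = labeled peptide alone without protein; negative values mean loss of peptide binding seen as reduced polarization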)
Outline: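 A drop in FITC polarization marked displacement of the FITC-tagged RGS12 GoLoco peptide (10 nM) from Gαi1 (50 nM). Compounds were incubated 10 min at room temperature in Tris pH 7.5 buffer containing 150 mM NaCl, 0.1 mM GDP and 0.05% NP40; unlabeled peptide titration served as control.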

[7] = qHTS Assay for Identification of Small Molecule Agonists for Thrombopoietin (TPO) Signaling Pathway (AID 917; active = well fitted curve in the direction sought with a large enough effect; an effect the other way counts as inactive or inconclusive; also: % is scaled to controls: 0 for no effect and ±100 for the full control effect)
Outline: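 Cell-based luciferase reporter screen. Mouse Ba/F3 line stably expressing human TPO receptor; IL-3 removed overnight before plating. Co-treatment with compound and EC50 TPO (26 pM), 24 hrs at 37 C, then luminescence.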

[8] = target: Muscarinic acetylcholine receptor M1 (Rattus norvegicus) (UniProt P08482); assay: qHTS Assay for Antagonists of Acetylcholine Muscarinic M1 Receptor: Measurement of IP-One Response (AID 944; active = well fitted curve in the direction sought with a large enough effect; an effect the other way counts as inactive or inconclusive; also: nearly all actives have a fitted effect of over 75% in size)
Outline: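 IP1 accumulation measured via TR-FRET between d2-IP1 and Eu-cryptate anti-IP1 antibody after carbachol (200 nM, EC80) stimulation for 30 min; rat M1-transfected CHO cells received compound 10 min before agonist.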

[9] = target: Cytochrome P450 2C9 (Homo sapiens) (UniProt P11712); assay: qHTS Assay for Inhibitors and Substrates of Cytochrome P450 2C9 (AID 883; active = well fitted curve in the direction sought with a large enough effect; an effect the other way counts as inactive or inconclusive; also: % is scaled to controls: 0 for no effect and ±100 for the full control effect; nearly all actives have a fitted effect of over 60% in size)
Outline: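 Signal: luciferase luminescence reporting luciferin produced by CYP2C9. Conditions: 10nM enzyme, Luciferin-H 100uM at KM, 25mM KPO4, 37C, 60 min NADPH-driven reaction. Reference: 57uM sulphaphenazole as 100% inhibition.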

[10] = target: Cytochrome P450 3A4 (Homo sapiens) (UniProt P08684); assay: qHTS Assay for Activators of Cytochrome P450 3A4 (AID 885; active = well fitted curve in the direction sought with a large enough effect; an effect the other way counts as inactive or inconclusive; also: nearly all actives have a fitted effect of over 65% in size)
Outline: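 Human CYP3A4 dealkylates Luciferin-PPXE to luciferin, which luciferase detection converts to light. Substrate was at its KM (25uM), buffer 200mM KPO4, reaction 60 min at RT.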

[11] = Stat Signaling Pathway (AID 446); conditions: ME-180 (cervical carcinoma) SIE beta-lactamase reporter, IL-6 stimulated, 5 h; at 17.2 µM (top of the series) unless noted
Outline: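 Normalization used AC90 stimulation (300 pM IL-6) and AC90 inhibition (125 nM pan-JAK inhibitor at 40 pM IL-6). The underlying signal is SIE-driven beta-lactamase in ME-180 cells after 5 h IL-6 exposure with compound.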

Glucocorticoid receptor (Homo sapiens), sequence (P04150 whole entry, looked up, the tested form may be a part): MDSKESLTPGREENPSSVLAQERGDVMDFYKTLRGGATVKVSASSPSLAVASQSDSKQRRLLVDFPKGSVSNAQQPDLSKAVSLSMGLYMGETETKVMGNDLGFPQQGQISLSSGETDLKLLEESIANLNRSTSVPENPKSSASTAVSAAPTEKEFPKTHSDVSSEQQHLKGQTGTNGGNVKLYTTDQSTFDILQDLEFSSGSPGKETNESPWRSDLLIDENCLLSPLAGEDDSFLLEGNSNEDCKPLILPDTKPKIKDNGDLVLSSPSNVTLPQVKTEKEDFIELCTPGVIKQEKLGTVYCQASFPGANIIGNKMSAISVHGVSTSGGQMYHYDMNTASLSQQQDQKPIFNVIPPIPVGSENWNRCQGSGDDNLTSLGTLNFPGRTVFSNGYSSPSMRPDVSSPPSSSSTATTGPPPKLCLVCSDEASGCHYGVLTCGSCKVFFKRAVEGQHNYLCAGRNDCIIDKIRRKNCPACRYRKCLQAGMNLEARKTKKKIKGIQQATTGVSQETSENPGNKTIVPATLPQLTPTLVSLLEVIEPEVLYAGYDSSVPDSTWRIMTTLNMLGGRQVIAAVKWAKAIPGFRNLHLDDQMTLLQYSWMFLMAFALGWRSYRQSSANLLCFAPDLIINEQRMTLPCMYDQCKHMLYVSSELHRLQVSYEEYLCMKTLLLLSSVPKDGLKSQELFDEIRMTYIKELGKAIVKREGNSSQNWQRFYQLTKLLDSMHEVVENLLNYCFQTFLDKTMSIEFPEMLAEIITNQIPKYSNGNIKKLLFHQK
Guanine nucleotide-binding protein G(i) subunit alpha-1 (Homo sapiens), sequence (P63096 whole entry, looked up): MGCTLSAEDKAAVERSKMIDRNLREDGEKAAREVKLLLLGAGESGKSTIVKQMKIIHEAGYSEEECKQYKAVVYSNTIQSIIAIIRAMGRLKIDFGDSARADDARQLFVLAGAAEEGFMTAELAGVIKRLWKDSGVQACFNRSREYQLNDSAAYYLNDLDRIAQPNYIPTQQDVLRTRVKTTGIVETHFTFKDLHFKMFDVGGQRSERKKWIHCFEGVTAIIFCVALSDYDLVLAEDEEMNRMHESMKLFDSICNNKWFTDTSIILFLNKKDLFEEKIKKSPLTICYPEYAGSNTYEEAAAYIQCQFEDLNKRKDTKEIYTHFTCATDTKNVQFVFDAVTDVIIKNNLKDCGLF
Cytochrome P450 3A4 (Homo sapiens), sequence (P08684 whole entry, looked up): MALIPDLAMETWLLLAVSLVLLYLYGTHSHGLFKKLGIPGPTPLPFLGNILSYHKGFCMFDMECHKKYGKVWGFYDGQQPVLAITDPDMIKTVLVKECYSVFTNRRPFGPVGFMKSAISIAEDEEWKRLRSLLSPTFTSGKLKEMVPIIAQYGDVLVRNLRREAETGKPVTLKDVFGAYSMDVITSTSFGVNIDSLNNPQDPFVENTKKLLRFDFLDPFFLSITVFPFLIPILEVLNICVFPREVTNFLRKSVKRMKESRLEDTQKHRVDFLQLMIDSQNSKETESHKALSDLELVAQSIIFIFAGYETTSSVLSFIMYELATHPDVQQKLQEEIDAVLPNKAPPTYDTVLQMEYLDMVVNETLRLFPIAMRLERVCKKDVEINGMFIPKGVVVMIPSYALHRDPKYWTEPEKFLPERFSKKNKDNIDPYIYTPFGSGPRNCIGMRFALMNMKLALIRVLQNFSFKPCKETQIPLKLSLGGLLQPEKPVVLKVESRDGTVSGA
Cytochrome P450 2C9 (Homo sapiens), sequence (P11712 whole entry, looked up): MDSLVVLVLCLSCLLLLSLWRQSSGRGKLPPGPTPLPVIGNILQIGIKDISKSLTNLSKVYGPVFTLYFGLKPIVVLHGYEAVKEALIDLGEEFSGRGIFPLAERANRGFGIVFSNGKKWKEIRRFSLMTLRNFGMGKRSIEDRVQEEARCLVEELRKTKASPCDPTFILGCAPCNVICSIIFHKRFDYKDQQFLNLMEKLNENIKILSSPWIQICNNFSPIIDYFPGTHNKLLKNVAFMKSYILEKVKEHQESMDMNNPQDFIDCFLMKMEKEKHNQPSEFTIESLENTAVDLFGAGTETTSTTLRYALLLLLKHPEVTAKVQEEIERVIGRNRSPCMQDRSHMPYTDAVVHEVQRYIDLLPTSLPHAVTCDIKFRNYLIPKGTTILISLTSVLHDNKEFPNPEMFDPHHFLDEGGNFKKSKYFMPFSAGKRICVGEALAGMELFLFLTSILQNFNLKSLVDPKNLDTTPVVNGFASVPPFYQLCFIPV
Muscarinic acetylcholine receptor M1 (Rattus norvegicus), sequence (P08482 whole entry, looked up): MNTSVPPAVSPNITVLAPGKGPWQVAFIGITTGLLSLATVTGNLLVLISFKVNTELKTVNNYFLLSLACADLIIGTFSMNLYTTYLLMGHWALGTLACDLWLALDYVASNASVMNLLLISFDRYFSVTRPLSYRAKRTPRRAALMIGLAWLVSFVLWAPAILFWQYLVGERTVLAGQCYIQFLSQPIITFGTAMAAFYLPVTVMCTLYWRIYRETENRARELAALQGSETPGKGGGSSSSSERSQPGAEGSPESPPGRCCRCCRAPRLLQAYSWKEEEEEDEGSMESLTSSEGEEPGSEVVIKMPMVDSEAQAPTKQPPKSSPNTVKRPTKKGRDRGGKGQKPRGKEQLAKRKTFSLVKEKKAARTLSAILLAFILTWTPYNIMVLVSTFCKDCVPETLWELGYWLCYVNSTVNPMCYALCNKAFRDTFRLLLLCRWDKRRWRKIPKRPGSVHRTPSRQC

SMILES: O=S(=O)(c1ccccc1)N1CCC(N2CCN(c3ccccc3)CC2)CC1
- activity change, negative = inhibition [1]: -9.33%
- activity change, negative = inhibition [2]: 6.66%
- Potency [3]: > 20.6 µM

SMILES: Cn1c(=O)c2c(nc(NCc3ccco3)n2CCc2ccccc2)n(C)c1=O
- activity change, negative = inhibition [1]: -0.525%
- activity change, negative = inhibition [2]: -24%
- Potency [3]: > 20.6 µM

SMILES: N#CCc1nc2c3c4c(sc3ncn2n1)CCCC4
- activity change, negative = inhibition [1]: -0.68%
- activity change, negative = inhibition [2]: -9.45%
- Potency [3]: > 20.6 µM

SMILES: CN(CCCCCC(=O)/C=N/O)Cc1ccccc1
- activity change, negative = inhibition [1]: 26.2%
- activity change, negative = inhibition [2]: -28%
- Potency [3]: > 20.6 µM

SMILES: Cc1ccnc(N2CCN(c3c4c(c(C#N)c5nc6ccccc6n35)CCC4)CC2)c1
- activity change, negative = inhibition [1]: -8.81%
- activity change, negative = inhibition [2]: -1.93%
- Potency [3]: > 20.6 µM

SMILES: CCCCOc1cccc(-c2nnc(N)s2)c1
- activity change, negative = inhibition [1]: -19.6%
- activity change, negative = inhibition [2]: 7.5%
- Potency [3]: > 20.6 µM

SMILES: Cc1nn(-c2cccc(Cl)c2)c2c1C(c1ccncc1)C(C#N)=C(N)O2 (centres undefined)
- activity change, negative = inhibition [1]: 17.6%
- activity change, negative = inhibition [2]: -16.8%
- Potency [3]: > 20.6 µM

SMILES: CCN(CC)CCCN1C(=O)C(=O)/C(=C(/O)c2ccc3c(c2)CC(C)O3)C1c1ccncc1 (centres undefined)
- activity change, negative = inhibition [1]: 0.667%
- activity change, negative = inhibition [2]: 13.1%
- Potency [3]: > 20.6 µM

SMILES: O=C(/C=C/c1ccccc1)c1ccccc1
- activity change, negative = inhibition [1]: 19.8%
- activity change, negative = inhibition [2]: -14.4%
- Potency [3]: > 20.6 µM

SMILES: O=C(NO)c1ccccc1O
- activity change, negative = inhibition [1]: -4.21%
- activity change, negative = inhibition [2]: -9.27%
- Potency [3]: > 20.6 µM

SMILES: COc1ccccc1C(=O)N1CCN(Cc2ccc3c(c2)OCO3)CC1
- activity change, negative = inhibition [1]: -11.7%
- activity change, negative = inhibition [2]: -10.5%
- Potency [3]: > 20.6 µM

SMILES: CC1(C)Cc2c(C#N)c(NCCc3ccccc3)nc(-c3ccco3)c2CO1
- activity change, negative = inhibition [1]: 14.4%
- activity change, negative = inhibition [2]: 80.9% [activator] (active)
- Potency [3]: > 20.6 µM

SMILES: Nc1nonc1-c1noc(-c2ccccc2)n1
- activity change, negative = inhibition [1]: 7.84%
- activity change, negative = inhibition [2]: -13.1%
- Potency [3]: > 20.6 µM

SMILES: COc1cccc(C2/C(=C(/O)c3ccc(C)cc3)C(=O)C(=O)N2Cc2ccco2)c1 (centres undefined)
- activity change, negative = inhibition [1]: 2.99%
- activity change, negative = inhibition [2]: -8.9%
- Potency [3]: > 20.6 µM

SMILES: O=C(Nc1nnc(SCc2ccccc2F)s1)c1ccco1
- activity change, negative = inhibition [1]: -5.32%
- activity change, negative = inhibition [2]: 11.2%
- Potency [3]: > 20.6 µM

SMILES: CC(C)CC(NC(=O)OC(C)(C)C)C(=O)NCc1ccccc1 (centres undefined)
- activity change, negative = inhibition [1]: -7.56%
- activity change, negative = inhibition [2]: -25.8%
- Potency [3]: > 20.6 µM

SMILES: COC(=O)C1C(=O)CC(C)(O)C(C(=O)OC)C1c1ccccc1F (centres undefined)
- activity change, negative = inhibition [1]: 0.159%
- activity change, negative = inhibition [2]: -0.943%
- Potency [3]: > 20.6 µM

SMILES: c1ccc2c(c1)[nH]c1c(N3CCC4(CC3)OCCO4)ncnc12
- activity change, negative = inhibition [1]: -1.63%
- activity change, negative = inhibition [2]: 7.49%
- Potency [3]: > 20.6 µM

SMILES: C=CCc1cccc(/C=N/n2cnnc2)c1O
- activity change, negative = inhibition [1]: -1.43%
- activity change, negative = inhibition [2]: -2.18%
- Potency [3]: > 20.6 µM

SMILES: COC(=O)c1ccc(C2NC(C(=O)O)CS2)cc1 (centres undefined)
- activity change, negative = inhibition [1]: 5.95%
- activity change, negative = inhibition [2]: 6.25%
- Potency [3]: > 20.6 µM

SMILES: O=C(NCCN1CCCCC1)c1ccc(=O)oc1
- activity change, negative = inhibition [1]: 13.4%
- activity change, negative = inhibition [2]: 6.11%
- Potency [3]: > 20.6 µM

SMILES: ClC(Br)=C(n1cnc2ccccc21)n1cnc2ccccc21
- activity change, negative = inhibition [1]: -25.5%
- activity change, negative = inhibition [2]: -11.4%
- Potency [3]: > 20.6 µM

SMILES: CN(C)CCCO[C@H]1[C@H]([C@H](O)CO)O[C@H]2OC(C)(C)O[C@@H]21
- Potency [4]: > 46 µM
- Potency [5]: inactive

SMILES: CC[C@H](C)[C@@H]1O[C@]2(CC[C@@H]1C)C[C@H]1C[C@H](CC=C(C)[C@@H](O[C@@H]3C[C@H](OC)[C@H](O[C@@H]4C[C@H](OC)[C@H](O)[C@H](C)O4)[C@H](C)O3)[C@@H](C)C=CC=C3CO[C@@H]4[C@@H](O)C(C)=C[C@@H](C(=O)O1)[C@]34O)O2
- Potency [4]: > 20.6 µM

SMILES: CCCCCCCCCC(=O)N[C@@H](CN1CCOCC1)[C@@H](O)c1ccccc1
- Potency [5]: inactive
- outcome [6]: inactive
- Potency [7]: inactive
- Potency [8]: inactive

SMILES: CCCCCCCCCCCCCCCCCC(=O)NC[C@@H](COP(=O)([O-])OCC[N+](C)(C)C)OCC
- Potency [9]: inactive
- Potency [10]: inactive
- Potency [7]: inactive

SMILES: CSc1nc2[nH]c3c(c2c2nnnn12)CCCC3
- activity change, negative = inhibition [1]: -20.6%
- activity, negative = inhibition [11]: -10.8%
- Potency [3]: > 20.6 µM

SMILES: C=CCn1c(=S)[nH]c2nc3c(cc2c1=O)CCCC3
- activity change, negative = inhibition [1]: -14.7%
- activity, negative = inhibition [11]: -11.2%
- Potency [3]: > 20.6 µM

SMILES: CCC(C)Nc1nc(-c2cccc(OC)c2O)nc2ccccc12 (centres undefined)
- activity change, negative = inhibition [1]: -28.3%
- activity, negative = inhibition [11]: -18.2%
- Potency [3]: > 20.6 µM

SMILES: CCCOc1ccc(Cc2nn[nH]n2)cc1
- activity change, negative = inhibition [1]: 6.52%
- activity, negative = inhibition [11]: 2.28%
- Potency [3]: > 20.6 µM

SMILES: CN1CCN(C(=O)CSc2nc(-c3cccs3)ccc2C#N)CC1
- activity change, negative = inhibition [1]: -11%
- activity, negative = inhibition [11]: -1.05%

SMILES: O=c1[nH]c(CN2CCCCC2)nc2c1C1(CCCC1)Cc1ccccc1-2
- activity change, negative = inhibition [1]: 14.5%
- activity, negative = inhibition [11]: -7.96%

SMILES: CC[C@H]1OC(=O)C[C@@H](O)[C@H](C)[C@@H](O[C@@H]2O[C@H](C)C[C@H](N(C)C)[C@H]2O)[C@@H](CC=O)C[C@@H](C)C(=O)C=C[C@]2(C)O[C@H]2[C@@H]1C
- activity change, negative = inhibition [1]: 1.65%
- activity, negative = inhibition [11]: 1.05%
